Test results published in PubChem BioAssay (NCI).
Compounds without any hit were thinned out: in the full panel of roughly 83,000, 20% have a hit.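 Negative percent growth values reflect cell death: -40 means 40% of the cells present at the start died, and -100 means all died.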 Values without a mark were called inactive. The source made the active and inactive calls. Rule for the calls: active = growth percent below 10; inactive = the rest.

Key:
Assay in all cases: NCI-60 one-dose screen, 48 h (100 = growth as untreated, 0 = no growth, -100 = all killed)
Conditions in all cases: 10 µM
[1] = tested on: OVCAR-8 ovarian
[2] = tested on: OVCAR-5 ovarian
[3] = tested on: OVCAR-4 ovarian
[4] = tested on: SK-OV-3 ovarian
[5] = tested on: IGROV1 ovarian
[6] = tested on: OVCAR-3 ovarian
[7] = tested on: HS 578T breast
[8] = tested on: NCI/ADR-RES ovarian
[9] = tested on: T-47D breast

Structure (SMILES) | growth [1] | growth [2] | growth [3] | growth [4] | growth [5] | growth [6] | growth [7] | growth [8] | growth [9]
CN(CCc1ccccn1)c1ccccc1 | 102% | 94% | 98.5% | 112% | 103% | 131% | 107% | 105% | 97.4%
O=C(O)CN1C(=O)c2cccc3cccc(c23)C1=O | 98.8% | 105% |  | 94% | 111% | 118% | 108% | 102% | 90.1%
CCOC(=O)CCC(NC(=O)c1ccc(N)cc1)C(=O)OCC (configuration not stated) | 105% | 89.6% | 95.7% | 109% | 105% | 106% | 113% | 102% | 101%
Clc1nc(Cl)c2c(ncn2C/C=C\Cn2cnc3c(Cl)nc(Cl)nc32)n1 | -83% (active) | -76.7% (active) | -69% (active) | 34.5% | -83.7% (active) | -98.9% (active) | -53% (active) | 11% | -47% (active)
COc1ccc(OC)c(/C=C/c2nc(SC)n(-c3ccc(Cl)cc3)n2)c1 | 78.5% | 112% | 70% | 83.8% | 61.8% |  | 91.2% |  | 42.8%
Nc1ccc2c(c1)Cc1cc(N)c(Br)cc1-2 | 102% | 113% |  | 101% | 116% | 115% | 76.7% | 90.2% | 78.5%
COc1cccc(-c2cc(-c3cccc(NS(C)(=O)=O)c3)nc(N)c2C#N)c1O | 42.4% | 84.1% | 52.8% | 27.2% | 91.2% |  | 52.8% |  | 52%
CCCCC/C=C/C(=O)CCc1ccc(O)c(OC)c1 | 88.6% | 127% |  | 86.7% |  | 55.8% | 104% |  | 73.3%
COc1ccc(CN2CCC(N3CCCC3=O)c3cc(Cl)ccc32)cc1 (configuration not stated) | 104% | 93.3% | 95.3% | 105% | 104% | 120% | 99.3% | 90.2% | 89.5%
CN1CCCNc2c(c(=O)c2=O)NCCCN(C)CCCNc2c(c(=O)c2=O)NCCCN(C)CCCNc2c(c(=O)c2=O)NCCCN(C)CCCNc2c(c(=O)c2=O)NCCCN(C)CCCNc2c(c(=O)c2=O)NCCCN(C)CCCNc2c(c(=O)c2=O)NCCCN(C)CCCNc2c(c(=O)c2=O)NCCC1 | 18.9% | 99.6% | 66.5% | 29.4% | 47.6% | 35.9% | 85% | 64.9% | 14.7%
O=C1C(=O)c2ccccc2C(O)=C1CCCc1ccc(C2CCCCCC2)cc1 | 46.8% | 82.6% | 20.9% | 48.8% | 21% |  | 115% |  | 29%
ClCC#CCSc1ncnc2c1ncn2CC#CCCl | 24.4% | 14.1% | 34.3% | 45.7% | 30.7% |  | 107% |  | -23.1% (active)
CC1(O)CCC2CC3OC3(C)CCC3OC3(C)CCC1C2(C)C (configuration not stated) | 83% | 109% | 109% | 104% | 89.5% | 69.4% | 89.4% | 109% | 104%
COc1ccc2c(c1)[n+]([O-])c(C#N)c(NC(=O)c1ccco1)[n+]2[O-] | 65.3% | 111% | 93.8% | 91.2% | 118% | 113% | 92.5% | 111% | 91.5%
CS(=O)(=O)Nc1cccc(-c2cc(-c3ccccc3Cl)c(C#N)c(N)n2)c1 | 44% | 56.3% | 47.1% | 22% | 51.4% | -29.3% (active) | -1.53% (active) |  | 36.9%
COc1ccc(-c2cc(-c3cccc(NS(C)(=O)=O)c3)nc(N)c2C#N)cc1 | 37.6% | 53.8% | 51.3% | 20.3% | 73.4% | -48.4% (active) | -14.3% (active) |  | 57.5%

Structure (SMILES) | growth [1] | growth [2] | growth [3] | growth [4] | growth [5] | growth [6] | growth [7] | growth [8] | growth [9]
CN(C)c1ccc(-c2cc(-c3cccc(NS(C)(=O)=O)c3)nc(N)c2C#N)cc1 | 30% | 52% | 45.7% | 15.1% | 80.4% | -48.2% (active) | 15.3% |  | 80.4%
CO/N=C(/C(=O)NC1C(=O)N2C(C(=O)O)=C(COC(N)=O)CSC12)c1ccco1 (configuration not stated) |  | 108% | 106% | 114% | 109% |  | 116% | 110% | 101%
CSc1cc(SC)ncn1 | 105% | 105% | 113% | 104% | 116% | 124% | 115% | 118% | 105%
Nc1ncn([C@@H]2O[C@H](CO)[C@@H](O)[C@H]2O)c(=O)n1 | 22.4% | 56.8% | 34.1% | 17.4% | 18.5% | 22.7% | 23.7% | 29.1% | 26.6%
O=C1CC[C@@H]2CCCC[C@@H]2C1 | 109% | 101% |  | 99.4% | 105% | 132% | 110% | 110% | 93.5%
Cc1cs/c(=N\NC(=O)c2cc(-c3cc4ccccc4o3)nn2-c2ccccc2)n1-c1ccccc1 | 90.8% | 107% | 82.1% | 91.2% | 2.32% (active) |  | 49.7% | 87.1% | 69.6%
O=[N+]([O-])c1ccc(N/N=C/c2cccc3ccccc23)nc1 | 104% | 96.7% | 90.4% | 105% | 89.8% | 122% | 108% | 107% | 75.4%
CC(C)=NNc1ncnc2c1ncn2C1OC(CO)C(O)C1O (configuration not stated) | 25.7% | 49.2% | 26.4% | 4.34% (active) | 64.5% | 3.84% (active) | -2.14% (active) |  | 19.2%
O=C1NC(=O)N(Cc2ccccc2)CC1Br (configuration not stated) | 61.9% | 85.3% | 77.7% | 87% | 56.9% | 92.9% | 114% | 56.6% | 57%
O=C1/C(=C/c2ccc(Cl)cc2)SC(=Nc2ccc(Cl)cc2)N1Cc1nc2ccccc2[nH]1 | 66.9% | 107% |  | 97.6% | 64.8% | 81.6% | 114% |  | 78.1%
CCn1cc(C(=O)O)c(=O)c2cnc(N3CCCC3)nc21 | 101% | 103% | 105% | 108% | 103% | 119% | 99.9% | 102% | 99.1%
O=c1c2ccccc2nc(SCCN2CCCCC2)n1CCc1ccccc1 | 95.9% | 88.7% | 86.7% | 92.6% | 78.7% | 94.1% | 93.9% | 87.6% | 65.5%
COc1ccc(OC)c(/C=C/c2nnc(Nc3ccc(Cl)cc3)o2)c1 | 66.7% | 103% | -16% (active) | 32.9% | 80.6% | 32.1% | 6.91% (active) |  | -4.56% (active)
COc1cc2c(cc1OCCCCCCN1CCN(CC(=O)Nc3ccc(Cl)cc3C(=O)c3ccccc3Cl)CC1)N=CC1CCCN1C2=O (configuration not stated) |  | -74.4% (active) | -88.9% (active) | -90.2% (active) | -79% (active) | -91.9% (active) | -83.5% (active) | -60.8% (active) | -57.8% (active)
O=C1c2ccc3c4c(ccc(c24)C(=O)N1CCNCc1ccccc1)C(=O)N(CCNCc1ccccc1)C3=O |  | 132% | -97.8% (active) | 109% | -75.7% (active) | -62.6% (active) | 102% |  | -27.2% (active)
COc1cc(CNCCCCCCN2C(=O)c3cccc4cccc(c34)C2=O)ccc1O |  | 116% |  | 69% |  | 90.1% | 106% |  | 65.3%
